Publication PMC5540273 (PLoS ONE, 2017)

Key:
Settings in all cases: concentration: 1 μM, replicates: in singlicate; n = 1
MINK = test system: T1, MINK
T1 construct: gene MINK1

MKK7 = test system: MKK7
MKNK1 = test system: MKNK1
MKNK2 = test system: MKNK2
MLCK = test system: T2, MLCK
T2 construct: gene MYLK3

MLK1 = test system: T3, MLK1
T3 construct: gene MAP3K9

MLK2 = test system: MLK2
MLK3 = test system: MLK3
MRCKA = test system: MRCKA
MRCKB = test system: T4, MRCKB
T4 construct: gene CDC42BPB

MST1R = test system: MST1R
MST1 = test system: T5, MST1
T5 construct: gene STK4

MST2 = test system: T6, MST2
T6 construct: gene STK3

MST3 = test system: T7, MST3
T7 construct: gene STK24

MST4 = test system: MST4
MTOR = test system: MTOR
MUSK = test system: MUSK
MYLK2 = test system: MYLK2
MYLK4 = test system: MYLK4
MYLK = test system: MYLK
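Note: KINOMEscan kinase panel screen.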

Row | Compound | %Inh (MINK) [%] | %Inh (MKK7) [%] | %Inh (MKNK1) [%] | %Inh (MKNK2) [%] | %Inh (MLCK) [%] | %Inh (MLK1) [%] | %Inh (MLK2) [%] | %Inh (MLK3) [%] | %Inh (MRCKA) [%] | %Inh (MRCKB) [%] | %Inh (MST1R) [%] | %Inh (MST1) [%] | %Inh (MST2) [%] | %Inh (MST3) [%] | %Inh (MST4) [%] | %Inh (MTOR) [%] | %Inh (MUSK) [%] | %Inh (MYLK2) [%] | %Inh (MYLK4) [%] | %Inh (MYLK) [%]
1 | O=C(Nc1n[nH]c2nc(-c3cccs3)c(Br)cc12)C1CCCC1 [SB-743341] | 8 | 12 | 23 | 67 | 86 | 0 | 38 | 19 | 0 | 0 | 17 | 0 | 51 | 0 | 2 | 12 | 37 | 97.7 | 17 | 24
2 | CCc1ccc(-c2ccc3c(c2)-c2n[nH]cc2S(=O)(=O)N3C)cc1 | 2 | 0 | 0 | 0 | 16 | 13 | 16 | 0 | 0 | 6 | 0 | 8 | 0 | 0 | 0 | 0 | 0 | 0 | 0 | 0
3 | Fc1ccc(-c2nc[nH]c2-c2ccncc2)cc1 [SB-217360] | 58 | 9 | 0 | 0 | 0 | 0 | 30 | 1 | 37 | 27 | 0 | 13 | 0 | 0 | 0 | 4 | 0 | 0 | 0 | 3
4 | Cc1ccc(NC(=O)Nc2ccc(Cl)cc2)cc1-c1ccc(C(=O)Nc2ccncc2)cc1 [GSK1398472] | 11 | 21 | 10 | 7 | 0 | 0 | 0 | 15 | 16 | 0 | 20 | 8 | 0 | 0 | 0 | 18 | 11 | 0 | 0 | 2
5 | Cc1ccc(NC(=O)Nc2ccc(Cl)c(C(F)(F)F)c2)cc1-c1ccc(C(=O)Nc2ccncc2)cc1 [GSK1398470] | 20 | 0 | 3 | 0 | 0 | 10 | 36 | 17 | 1 | 5 | 38 | 9 | 0 | 13 | 0 | 16 | 10 | 0 | 2 | 24
6 | CNc1nc(-c2ccc3c(N)n[nH]c3c2)cc(N2C[C@@H](C(=O)NC3CCCCC3)OC[C@H]2C)n1 [GSK2375584] | 11 | 0 | 10 | 0 | 0 | 0 | 23 | 20 | 4 | 0 | 30 | 0 | 0 | 18 | 0 | 0 | 16 | 0 | 0 | 18
7 | CNC(=O)c1ccc(C)c(-n2c(C)cc(OCc3ccc(F)cc3F)c(Br)c2=O)c1 | 0 | 0 | 0 | 100 | 0 | 0 | 0 | 19 | 0 | 8 | 0 | 0 | 0 | 0 | 0 | 33 | 6 | 9 | 3 | 0
8 | Cc1ccccc1Cn1ccn2c(=O)cc(N3CCOCC3)nc12 [GSK2269905] | 0 | 0 | 0 | 10 | 0 | 0 | 17 | 3 | 0 | 0 | 17 | 0 | 0 | 0 | 0 | 9 | 2 | 8 | 0 | 0
9 | O=C1NC(=O)C(c2ccc(Cl)cc2)=C1Nc1ccc(O)cc1 [SB-340867] | 11 | 0 | 0 | 0 | 0 | 0 | 0 | 4 | 8 | 0 | 0 | 0 | 0 | 0 | 0 | 0 | 0 | 0 | 3 | 11
10 | COC(=O)C(NC(=O)NC1CCN(c2ccnc(Nc3ccc(F)cc3)n2)C1)c1ccccc1 (stereo not drawn) [GSK1379712] | 7 | 32 | 24 | 6 | 5 | 0 | 0 | 6 | 10 | 0 | 35 | 0 | 28 | 3 | 0 | 31 | 12 | 10 | 13 | 12
11 | O=c1cc(N2CCOCC2)nc2n(Cc3ccccc3F)ccn12 [GSK2297428] | 8 | 0 | 0 | 0 | 0 | 0 | 0 | 38 | 4 | 0 | 26 | 8 | 0 | 0 | 0 | 13 | 0 | 0 | 0 | 12
12 | O=c1cc(N2CCOCC2)nc2n(Cc3cccc(Cl)c3Cl)c3ccccc3n12 [GSK2299009] | 5 | 28 | 10 | 8 | 16 | 0 | 32 | 36 | 24 | 14 | 44 | 39 | 9 | 6 | 0 | 19 | 39 | 17 | 13 | 31
13 | COc1nccc(-c2c(-c3ccc(F)cc3)ncn2CCCN2CCOCC2)n1 [SB-282852] | 0 | 23 | 54 | 42 | 0 | 0 | 0 | 0 | 12 | 0 | 0 | 0 | 22 | 0 | 0 | 0 | 0 | 56 | 0 | 18
14 | CS(=O)(=O)Cc1ccc(Nc2nccc(-c3c(-c4cccc(NC(=O)C5CCCCC5)c4)nn4ncccc34)n2)cc1 [GSK350559] | 0 | 21 | 25 | 13 | 3 | 2 | 7 | 13 | 0 | 0 | 11 | 11 | 44 | 3 | 23 | 18 | 0 | 0 | 0 | 31
15 | CS(=O)(=O)CCNCc1nc(-c2ccc3ncnc(Nc4ccc(OCc5ccccc5)c(Cl)c4)c3c2)cs1.Cl [GW582764] | 0 | 0 | 0 | 0 | 89 | 0 | 0 | 0 | 3 | 0 | 14 | 0 | 0 | 0 | 0 | 8 | 0 | 3 | 0 | 0
